From PubChem
Most compounds without a hit are left out; they make up all but 2.9% or so of the library.
HSF1 inh – HSF1 inhibitors in luciferase reporter cells, primary screen, cell-based, NIH3T3, luminescence. NIH3T3-HGL HSE-luciferase, MG132-induced, luminescence 8 h; stronger effect = lower value. activity change, negative = inhibition, % at 7.5 µM (by protocol). 300,000 compounds, 0.77% hits. AID 2098, 2009;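 active = more than half of replicate wells show activity change below -50%, luminescence cut by over half; inconclusive = some wells, but at most half, below -50%; inactive = no replicate well below -50%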;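 note: luciferase reports HSF-1 transcriptional activity via heat shock element; 0% = median of DMSO wells and -100% = zero luminescence signal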
Hsp70 activator – Hsp70 transcriptional activators, primary screen, cell-based, HeLa, Hsp70 promoter luciferase, luminescence, 10 µM | activation, % at 10 µM | HeLa Hsp70 promoter luciferase reporter; scaled: vehicle 0, proteasome-inhibitor control 100% | 200,000 compounds, 0.04% hits;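 active = activation above the mean across all tested compounds plus 3 SD, cutoff set per campaign, cut at about 5.5% in these data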;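 note: 100% = MG132 at 30 µM as the positive control and 0% = DMSO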
HSF-1 act – HSF-1 activators, primary screen, NIH3T3-HGL cells, MG132 stress, luminescence, single point. NIH3T3-HGL HSF-1 luciferase reporter, 8 h; 100% = twice DMSO control signal. 300,000 compounds, 1.7% hits. activation, % at 9 µM;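 active = mean replicate activation of at least 50% with a set share of replicates each reaching 50%; inconclusive = only one of those two conditions met; inactive = mean below 50% and too few replicates reaching it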;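 note: 0% = median of the neutral control wells and 100% = twice that signal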
S1P3 antagonist – S1P3 receptor antagonists, primary screen, cell-based; Sphingosine 1-phosphate receptor 3 (Homo sapiens), Q99500; CHO S1P3 NFAT-BLA reporter, FRET fluorescence, antagonist mode; inhibition, % at 4.98 µM; 170,000 compounds, 0.27% hits;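 active = inhibition above the plate cutoff, the mean inhibition of test wells on that plate plus 3 SD, cut at about 28% in these data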;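 note: cells challenged with S1P at its EC80 of 0.8 µM; blue over green emission ratio from cleaved BLA substrate after 4 h stimulation; 0% = S1P-stimulated wells and 100% = unstimulated DMSO-only wells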
S1P4 agonist – S1P4 receptor agonists, primary screen, cell-based; S1P4-expressing cell line, agonist reporter assay; AID 1509, 2009; 220,000 compounds, 0.35% hits; activation, % at 4.98 µM; in the data active = activation above about 11%;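 note: 0% = DMSO vehicle and 100% = reference agonist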
Target sequence (O95977 whole entry, looked up): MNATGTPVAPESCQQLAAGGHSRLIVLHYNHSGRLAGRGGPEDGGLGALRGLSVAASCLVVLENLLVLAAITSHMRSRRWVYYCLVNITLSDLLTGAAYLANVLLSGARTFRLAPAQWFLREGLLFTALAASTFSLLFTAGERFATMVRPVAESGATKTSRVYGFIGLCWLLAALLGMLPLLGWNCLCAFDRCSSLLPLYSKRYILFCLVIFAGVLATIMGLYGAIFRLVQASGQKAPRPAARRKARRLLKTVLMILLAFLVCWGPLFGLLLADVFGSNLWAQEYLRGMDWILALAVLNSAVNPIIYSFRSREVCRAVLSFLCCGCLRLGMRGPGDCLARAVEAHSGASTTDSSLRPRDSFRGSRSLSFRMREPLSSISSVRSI
S1P4 antagonist – S1P4 receptor antagonists, primary screen, cell-based; Sphingosine 1-phosphate receptor 4 (Homo sapiens), O95977; S1P4-expressing cells, antagonist mode, reporter read-out; inhibition, % at 4.98 µM; 220,000 compounds, 0.26% hits; in the data active = inhibition above about 29%;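 note: 0% = wells stimulated with agonist and 100% = vehicle wells without agonist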
Numbers without * were called inactive; ? = inconclusive; nt = no result given.

SMILES	HSF1 inh	Hsp70 activator	HSF-1 act	S1P3 antagonist	S1P4 agonist	S1P4 antagonist
O=C(CNC(=O)C1CCCCC1)OCC(=O)c1ccc(Cl)s1	-4	0	-22	-12	-1	-16
Cc1oc(-c2ccc3c(c2)OCCO3)cc1C(=O)O	-72*	0	-73	0	0	-12
Cn1c(C(=O)NC2CC2)cc(=O)n(C)c1=O	-9	0	10	2	1	-1
O=C(Nc1nccs1)c1ccc(-c2ccccc2Cl)o1	21	0	61*	nt	0	-13
COC(=O)c1nn(-c2ccc(OC)cc2)c(=O)cc1O	-28	0	-44	1	1	-9
O=c1c2ccccc2cnn1-c1ccc(Cl)cc1	18	0	32	nt	-1	-5
COc1ccc(C(=O)NCC(=O)N/N=C(\C)c2ccco2)cc1OC	-9	nt	0	4	0	-18
N/C(=N\OC(=O)c1ccc([N+](=O)[O-])cc1Cl)c1ccccn1	-10	nt	-16	nt	nt	nt
O=C(Nc1ccccc1)c1ccc(CSc2ncccn2)cc1	55	0	87*	nt	1	-48
O=C(CNC(=O)c1ccc2c(c1)OCCO2)N/N=C/c1ccc(Cl)cc1	-6	0	-4	11	3	-19
C=CCn1c(-c2csc(-c3ccccc3)n2)n[nH]c1=S	-5	0	7	nt	-1	-8
CCCCCCc1ccc(-c2ncc(N)cn2)cc1	28	0	51*	37	0	-5
CCN1C(=O)[C@H]2[C@@H](c3ccc(-c4ccc(Cl)c(Cl)c4)cc3)N[C@@](Cc3ccccc3)(C(=O)OC)[C@H]2C1=O	0	nt	-11	nt	nt	nt
CSc1nsc2nc(=O)c(/C=C3\C(C)=Nc4ccccc43)c(N)n12	-2	0	-6	-16	2	-12
COc1ccc(-c2nc3ccc([N+](=O)[O-])cc3[nH]2)cc1	7	0	54*	1	0	-12
O=C(Nc1cccnc1Cl)c1ccc2c(Cl)c3c(nc2c1)CCC3	9	0	23	-10	0	-3
Cc1nn(-c2ccccc2)c(/N=C/c2ccc(O)cc2)c1-c1ccccc1	28	0	56*	-5	0	-10
Fc1ccc(C(CNC(=S)NC2CCCCC2)N2CCOCC2)cc1 (stereo unspecified)	-8	0	5	-15	1	7
Cc1ccccc1CC(=O)NC1CCCc2ccccc21 (stereo unspecified)	37	nt	65*	nt	nt	nt
CCS(=O)(=O)c1ncc(Cl)c(C(=O)Nc2ccc(S(=O)(=O)N3CCCC(C)C3)cc2)n1 (stereo unspecified)	-79*	nt	-80	nt	nt	nt
O=C(CSc1nnc(C2CCCCC2)n1Cc1ccccc1)NCc1ccco1	4	0	12	8	-2	18
CCOc1ccc(-n2c3nc4ccccc4nc3c3c(=O)n(Cc4ccco4)cnc32)cc1	nt	0	nt	nt	0	-2
CCn1c(C)cs/c1=N\S(=O)(=O)c1ccccc1	3	nt	-5	nt	nt	nt
O=C(O)c1cnn(-c2nc(-c3cccc([N+](=O)[O-])c3)cs2)c1C(F)(F)F	18	nt	63*	nt	nt	nt
c1ccc(-c2nc(NCc3cccnc3)c3oc4ccccc4c3n2)cc1	55	0	76*	9	0	-8
SMILES	HSF1 inh	Hsp70 activator	HSF-1 act	S1P3 antagonist	S1P4 agonist	S1P4 antagonist
CC(Oc1ccc(-c2ccccc2)c(F)c1)c1ccn(S(=O)(=O)c2ccc(Cl)cc2)n1 (stereo unspecified)	7	0	34	nt	0	-9
CN1CCN(CCc2nc3cc(NC(=O)c4ccco4)ccc3n2C)CC1	10	nt	20	-13	2	-7
COc1cc(/C=N/N2CCCCC2)cc(OC)c1O	-3	nt	-17	nt	nt	nt
CCC1CCCCN1S(=O)(=O)c1ccc(NC(=O)c2nc(S(C)(=O)=O)ncc2Cl)cc1 (stereo unspecified)	-84*	nt	-84	nt	nt	nt
O=[N+]([O-])c1cccc(-c2nc(-c3ccccc3)no2)c1	30	0	56*	-18	2	-2
CCOC(=O)C1=CN(Cc2ccc(OC)cc2)C=C(C(=O)OCC)C1c1cccs1	26	0	51*	-6	2	-18
CCOc1ccc2ccccc2c1/C=N/NC(=O)c1ccc(C)nc1	1	nt	-3	nt	nt	nt
COc1ccc2c(c1)Cc1sc(NC(=O)c3ccco3)nc1-2	42	1	77*	nt	1	-14
Cc1c(Cl)ccc2c1NC(=O)C21NC(CCC(N)=O)[C@H]2C(=O)N(c3ccc(Cl)cc3)C(=O)[C@H]21 (stereo partly specified)	18	0	56*	-14	-1	-12
CCO[C@@H]1OC(C(=O)Nc2ccccc2)=C[C@H](C2CC2)[C@H]1CCCO	-9	0	-4	-4	2	-1
COc1ccc2c(C(=O)CCl)c[nH]c2c1	34	nt	34	-7	0	-4
O=C(NC1CCCCC1)C1CCN(c2nccs2)CC1	-58*	0	-69	-3	1	6
COc1cc(/C=C(/NC(C)=O)C(=O)O)cc(Cl)c1OCc1ccc(Br)cc1	0	nt	4	-8	0	-23
CC1CCc2nc(/C(C#N)=C/c3cccnc3)sc2C1 (stereo unspecified)	102	0	126*	10	1	9
COC(=O)CSc1nc2cc(OC)ccc2cc1C#N	31	1	58*	-4	0	10
COc1ccc(NC(=O)c2sccc2C)cn1	36	1	70*	-11	-2	11
CCOC(=O)CNC(c1ccccc1)c1cc(Br)ccc1NC(=O)CCN1CCOCC1 (stereo unspecified)	27	0	63*	-19	0	2
O=C(CCl)N1CCCC1c1ccc2c(c1)OCCO2 (stereo unspecified)	-63*	nt	-62	nt	nt	nt
Cc1cc(F)ccc1NCc1cc2c(cc1[N+](=O)[O-])OCO2	17	0	53*	nt	-1	-3
C=Cc1ccc(Cn2c(=O)n(CCCOC)c(=O)c3sccc32)cc1	7	nt	5	nt	nt	nt
Cc1ccc(NC(=O)CCc2c(C)nn(-c3ccc(N4CCCCC4)nn3)c2C)cc1C	36	nt	56*	nt	nt	nt
CCOC(=O)C1CCCN(C(=O)c2cnn3c(C(F)F)cc(-c4ccc(C)cc4)nc23)C1 (stereo unspecified)	-1	0	9	76*	1	-7
